We go through 6 compounds from PubChem BioAssay (NCATS).

Assay [1] is described as follows: S16 Schwann cell viability assay (CellTiter-Glo assay) (AID 624031).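 Also: cellular ATP luminescence as a viability measure; nearly all actives have a fitted effect of over 70% in size.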 The procedure, abridged: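 Native S16 rat Schwann cells, 500-750 cells/well in DMEM with 10% FBS, dosed with compound after overnight culture and incubated 24h at 37 degree Celsius/5% CO2. Viability by CellTiter-Glo luminescence; % activity normalized to no-cell wells and DMSO-treated cells.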

A further assay relates to AA1029. Briefly: qHTS profiling for inhibitors of Plasmodium falciparum proliferation (AID 504749). Also: nearly all actives have a fitted effect of over 60% in size. Also: potency is read from the fitted curve at half-maximal effect. The note with it: P. falciparum in erythrocytes, SYBR Green DNA, 72 h; series mostly up to 28.7 µM. The procedure, abridged: (§1)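 Three-day growth assay of blood-stage parasites in erythrocytes (0.3% parasitemia, 2.5% hematocrit) at 37 C, 5% CO2, quantified by SYBR Green DNA staining after overnight detergent lysis.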

For another assay, the system named is AS120. The assay is described as above. To be noted: P. falciparum in erythrocytes, SYBR Green DNA, 72 h; series mostly up to 28.7 µM. The essentials: as §1
The subject of another assay is ATS189. Described as above. The note with it: P. falciparum in erythrocytes, SYBR Green DNA, 72 h; series mostly up to 28.7 µM. The procedure, abridged: as §1
The subject of another assay is CP194. The description is as above. To be noted: P. falciparum in erythrocytes, SYBR Green DNA, 72 h; series mostly up to 28.7 µM. The procedure, abridged:
as §1

Another assay concerns CP201. Described as above. To be noted: P. falciparum in erythrocytes, SYBR Green DNA, 72 h; series mostly up to 28.7 µM. The procedure, abridged: as §1
A further assay has as its system CP203. Described as above. To be noted: P. falciparum in erythrocytes, SYBR Green DNA, 72 h; series mostly up to 28.7 µM. The essentials: as §1
The test system of the next assay is CP215. The description is as above. To be noted: P. falciparum in erythrocytes, SYBR Green DNA, 72 h; series mostly up to 28.7 µM. The essentials: as §1
A further assay deals with CP237. Described as above. To be noted: P. falciparum in erythrocytes, SYBR Green DNA, 72 h; series mostly up to 28.7 µM. The essentials: as §1
A further assay concerns CP252. Described as above. To be noted: P. falciparum in erythrocytes, SYBR Green DNA, 72 h; series mostly up to 28.7 µM. The procedure, abridged: as §1
The subject of a further assay is CP256. The assay is described as above. The note with it: P. falciparum in erythrocytes, SYBR Green DNA, 72 h; series mostly up to 28.7 µM. The procedure, abridged:
as §1

The subject of a further assay is CP265. The description is as above. To be noted: P. falciparum in erythrocytes, SYBR Green DNA, 72 h; series mostly up to 28.7 µM. The essentials:
as §1

A further assay concerns CP268. The description is as above. The note with it: P. falciparum in erythrocytes, SYBR Green DNA, 72 h; series mostly up to 28.7 µM. The essentials:
as §1

A further assay deals with CP291. The description is as above. To be noted: P. falciparum in erythrocytes, SYBR Green DNA, 72 h; series mostly up to 28.7 µM. The essentials:
as §1

The subject of the next assay is CP297. Described as above. To be noted: P. falciparum in erythrocytes, SYBR Green DNA, 72 h; series mostly up to 28.7 µM. The essentials: as §1
Another assay concerns CP329. The description is as above. To be noted: P. falciparum in erythrocytes, SYBR Green DNA, 72 h; series mostly up to 28.7 µM. The essentials:
as §1

Another assay has as its system ECU. The assay is described as above. To be noted: P. falciparum in erythrocytes, SYBR Green DNA, 72 h; series mostly up to 28.7 µM. The essentials:
as §1

The test system of a further assay is PC15. The assay is described as above. To be noted: P. falciparum in erythrocytes, SYBR Green DNA, 72 h; series mostly up to 28.7 µM. The essentials:
as §1

The subject of another assay is TAB109. Described as above. To be noted: P. falciparum in erythrocytes, SYBR Green DNA, 72 h; series mostly up to 28.7 µM. The procedure, abridged: as §1
In the next assay the test system is CP266. The description is as above. The note with it: P. falciparum in erythrocytes, SYBR Green DNA, 72 h; series mostly up to 28.7 µM. The procedure, abridged:
as §1

SMILES strings stand for the structures. Results filed as inconclusive are left out. The source made the active and inactive calls. Calls follow the shape of the dose curve; as a rule, active = well fitted curve in the direction sought with a large enough effect; inconclusive = small, poorly fitted or top-dose-only effect, or another doubt; inactive = no such curve, though single readings can be large; an effect the other way counts as inactive or inconclusive.

As for `COc1ccc2cc1Oc1cc3c(cc1OC)CC[N+](C)(C)C3Cc1ccc(cc1)Oc1c(OC)c(OC)cc3c1C(C2)[N+](C)(C)CC3` (stereo not drawn), the Potency entry (in assay [1]; in the assay on AA1029; in the assay on AS120; with ATS189; in the assay on CP194; in the assay with CP201) was “inactive” throughout. Besides, the Potency entry with CP203, in the assay on CP215, with CP237, in the assay on CP252, with CP256 and with CP265 was “inactive” in each case. Besides, the Potency entry with CP268, in the assay with CP291, with CP297, in the assay with CP329, in the assay with ECU and in the assay on PC15 was “inactive” in each case. Moreover, the Potency entry with TAB109 was “inactive”.
In the case of `Clc1ccc(CS[C@@H](Cn2ccnc2)c2ccc(Cl)cc2Cl)cc1`, the Potency result in [1] is “inactive”. Also, the Potency in the assay with AA1029 is 3.55 µM (active); in the assay with AS120, 1.26 µM (active); in the assay with ATS189, 3.16 µM (active); in the assay with CP194, 5.1 µM (active); in the assay with CP203 it was 4.55 µM (active); in the assay with CP237, 1.78 µM (active). The Potency was 3.98 µM (active) in the assay on CP252; 3.16 µM (active) in the assay with CP265; 5.73 µM (active) in the assay on CP291; 3.22 µM (active) in the assay with CP297; 1.78 µM (active) in the assay with ECU; 3.55 µM (active) in the assay on PC15. Besides, in the assay with TAB109, the Potency is 3.55 µM (active).
`CC(=O)OC1C([N+]2(C)CCCCC2)C[C@H]2C3CC[C@H]4C[C@H](OC(C)=O)C([N+]5(C)CCCCC5)CC4(C)C3CCC12C` (stereo partly drawn): the Potency result (in assay [1]; in the assay on AA1029; in the assay on AS120; with ATS189; in the assay on CP237; in the assay on CP252) was “inactive” in each case. In addition, the Potency entry in the assay on CP256, with CP265, in the assay with ECU, in the assay with PC15 and in the assay with TAB109 was “inactive” throughout. For the same compound, the Potency in the assay with CP297 is 6.01 µM (active).
For `C[C@@H]1CC2C3CCC4=CC(=O)C=C[C@]4(C)[C@@]3(F)[C@@H](O)C[C@]2(C)[C@@]1(O)C(=O)COC(=O)c1cccc(S(=O)(=O)O)c1` (stereo partly drawn), the Potency result (in [1]; in the assay with AA1029; with AS120; in the assay on ATS189; in the assay on CP194; in the assay with CP201) was “inactive” in each case. Besides, the Potency result in the assay on CP203, in the assay on CP215, in the assay on CP237, in the assay with CP252, in the assay on CP256 and in the assay on CP265 was “inactive” throughout. Besides, the Potency result in the assay with CP266, in the assay with CP268, with CP291, with CP297, in the assay with CP329 and with ECU was “inactive” each time. Further, the Potency entry with PC15 and in the assay with TAB109 was “inactive” throughout.
Regarding `CCOC(=O)C(CCc1ccccc1)NC(C)C(=O)N1Cc2cc(OC)c(OC)cc2CC1C(=O)O` (stereo not drawn), the Potency entry (in [1]; in the assay with ATS189; in the assay on CP201; in the assay with CP203; in the assay with CP215; in the assay with CP237) was “inactive” in each case. Further, the Potency result in the assay on CP252, with CP256, in the assay with CP265, with CP266, in the assay on CP268 and in the assay on CP291 was “inactive” throughout. Besides, the Potency result in the assay with CP329 and in the assay on TAB109 was “inactive” throughout. Besides, the Potency in the assay on AS120 was 5.01 µM (active); in the assay on CP297 it was 10.7 µM (active); with ECU, 5.01 µM (active); in the assay with PC15, 10 µM (active).
In the case of `CCC(C(=O)C(C)C(O)C(C)CCc1ccc(C)c(O)c1C(=O)O)C1OC(CC)(C2CC[C@@](O)(CC)C(C)O2)CC1C` (stereo partly drawn), the Potency result in assay [1] was “inactive”. For the same compound, the Potency was 0.708 µM (active) in the assay with AA1029; 0.398 µM (active) in the assay on AS120; 1.26 µM (active) in the assay on ATS189; 0.849 µM (active) in the assay with CP194; 1.07 µM (active) with CP201; 0.849 µM (active) in the assay with CP203. Moreover, the Potency is 0.849 µM (active) in the assay with CP215; 0.562 µM (active) in the assay with CP237; 0.794 µM (active) in the assay with CP252; 1 µM (active) in the assay on CP256; 0.891 µM (active) in the assay on CP265; 1.35 µM (active) in the assay with CP266. For the same compound, the Potency with CP268 was 0.849 µM (active); in the assay with CP291 it was 0.478 µM (active); in the assay on CP297 it was 0.601 µM (active); with CP329, 0.757 µM (active); with ECU, 0.708 µM (active); in the assay with PC15, 1.41 µM (active). For the same compound, the Potency in the assay with TAB109 is 0.891 µM (active).
